Measurements from PubChem BioAssay AID1745847 (National Center for Advancing Translational Sciences (NCATS), 2022).
The campaign covered roughly 2,100 compounds. About 670 (32%) were called active. Roughly 50% stayed inconclusive and do not appear here. This is one part of the list. A number with no mark means an inactive call. The call rests on the fitted dose curve; in most records, active means well fitted inhibition curve with a large enough effect; inconclusive means small, poorly fitted or top-dose-only effect; inactive means no such curve, though single readings can be large or run the other way.

Test: CMV-Luciferase Counterscreen for Inhibitors of ATXN expression; further: nearly all actives have a fitted effect of over 55% in size
Conditions: HEK-293 CMV-luciferase reporter, luminescence, 24 h; series mostly up to 57.5 µM; activity change, negative = inhibition: at the top concentration
Excerpt: PI: Daniel Scoles Ph.D. University of Utah School of Medicine, Salt Lake City, Utah MLPCN Grant: NS073009 Spinocerebellar ataxia type 2 (SCA2) is a multisystem neurodegenerative disease caused by a dominantly acting mutation leading to expansion of a polyQ domain in the ataxin-2 protein (ATXN2). SCA2 patients develop progressive ataxia and later lose function in other neuronal systems. Prominent parkinsonian signs develop in some patients. Like many neurodegenerative disorders, no symptomatic or disease-modifying treatments are known. The primary objective of the proposed research is to identify compounds inhibiting ATXN2 expression and to test them for efficacy in SCA2 mouse models. We have developed a cell-based assay paired with an in vivo mouse model using identical luciferase expression constructs. This approach takes advantage of an ATXN2-luciferase transgene, with the luciferase gene flanked by the upstream and downstream portions of the ATXN2 gene. Here we describe a 5-7 dose quantitative high thoroughput screen (qHTS) for compounds lowering ATXN2 expression. We screened the NIH Molecular Libraries Small Molecule Repository (MLSMR) and NCGC's mechanistically annotated (MIPE) and drug repurposing (NPC) collections of compounds for lowering expression of an ATXN2-luciferase reporter in HEK-293 cells. The assay is a multiplexed cell viability assay to ensure target reduction in the absence of cytotoxicity. Secondary qHTS assays included a CMV-luciferase reporter expressed in HEK-293 cells as well as a biochemical assay using recombinant luciferase to detect inhibitors of the reporter enzyme. Compounds that inhibit ATXN2 expression but is not cytotoxic were selected for confirmatory and secondary screens.
PROTOCOL TABLE (as described by Inglese J, Shamu CE and Guy RK. 2007) SEQUENCE No. (e.g., 1, 2, 3, etc.); PARAMETER (e.g., Cells, Incubation, Reagent, etc.); VALUE; DESCRIPTION. 1; Cells; 4 uL; white, solid bottom, 1536-well Greiner assay plate. 2; Incubation; 2 hr; 37 degree C in 5% humidified CO2. 3; Compounds; 23 nL; Kalypsis pintool (Wako USA) equipped with a 1536-well pin head. 4; Incubation; 24 hr; 37 degree C in 5% humidfified CO2. 5; Reagent; 1 uL; Gly-Phe-7-Amino-4-trifluoromethylcoumarin. 6; Incubation; 30 min; 37 degree C in 5% humidfified CO2. 7; Detection; Fluorescence; Viewlux plate reader (PerkinElmer). 8; Reagent; 3 uL; SteadyGlo luciferase solution (Promega). 9; Incubation; 5 min; room temperature. 10; Detection; Luminescence; ViewLux plate reader (PerkinElmer). NOTES (numbers refer to Sequence numbers above) 1. HEK-293 cells expressing CMV-luciferase reporter (designated as SC cells) were suspended in phenol-red free DMEM and dispensed in assay plates using a Multidrop Combi dispenser (Thermo Fisher Scientific). 2. Assay plates were incubated. Evaporation was prevented by covering assay plates with metal lids containing holes to allow gas diffusion. 3. Compounds were added in a dose response manner with the final concentrations of 57, 11.4, 2.28, 0.46, 0.091, 0.018, 0.0037 uM. Vehicle-only plates, with DMSO being pin-transferred to columns 5-48, were inserted uniformly at the beginning and the end of each library to monitor and record any shifts in assay performance. 5. 125 uM Gly-Phe-7-Amino-4-trifluoromethylcoumarin (MP Biomedicals) working concentration was used at a final concentration of 25 uM. 7. To assess cell viability; the assay plates were read using the ViewLux high-throughput CCD imager (PerkinElmer), wherein single end-point fluorescence measurement was acquired (excitation 405/10; emission 540/25 nm). 8. Detection reagent SteadyGlo Luciferase (Promega) was added to the assay plate. 10. Luminescence is then measured on the ViewLux imager equipped with a clear emission filter using a 2 sec exposure. […]
On the % scale 0 is the no-effect control and ±100 the full control effect; potency means the concentration at half of the fitted maximal effect.

Row | Structure (SMILES) | activity change, negative = inhibition | Potency
1 | C[C@]12CCC3C(CCC4=CC(O)CC[C@@]43/C=N/O)C1(O)CCC2C1=CC(=O)OC1 (some centres not stated) | 7.54% | 
2 | O=c1[nH]c2ccccc2n1C1CCN(C(CCc2ccccc2)c2nnnn2C2CCCC2)CC1 (configuration not stated) |  | 14.1 µM (active)
3 | C[C@@H]1C[C@@H]([C@H](O)CC2CC(=O)NC(=O)C2)C(=O)[C@@H](C)C1 |  | 2.82 µM (active)
4 | C1=NCCc2c1[nH]c1ccccc21 | 110% [at 11.4 µM] | 
5 | COc1cccc(C(c2nnnn2-c2ccc3c(c2)OCCO3)N2CCC(n3c(=O)[nH]c4ccccc43)CC2)c1OC (configuration not stated) |  | 3.16 µM (active)
6 | CC(C)CCn1c(N)c(C(=O)NCc2cccs2)c2nc3ccccc3nc21 |  | 14.1 µM (active)
7 | CCOC(=O)c1c(N)n(CCN2CCCCC2)c2nc3ccccc3nc12 | -22.5% | 
8 | C[C@H]1CCC[C@@H](O)CCC/C=C/c2cc(O)cc(O)c2C(=O)O1 | -23.1% [at 11.4 µM] | 
9 | C=CCCC[C@@H]1OC(=O)CNC(=O)C([C@@H](C)CC)NC(=O)[C@@H]2CCCN2C(=O)C([C@@H](C)CC)OC(=O)[C@H](Cc2ccccc2)N(C)C(=O)[C@H](C(C)C)NC(=O)C1(C)C (some centres not stated) |  | 3.98 µM (active)
10 | CC12CCC(O)CC1CCC1C2CCC2(C)C(C3=CC(=O)OC3)CCC12O (configuration not stated) | 9.59% | 
11 | C[C@H]1[C@@H](OS(=O)(=O)O)C[C@@H]2C[C@H]([C@@H](O)c3cc(=O)[nH]c(=O)[nH]3)NC3=NC[C@H]1N32 |  | 14.1 µM (active)
12 | CC(=O)O[C@H]1[C@H]2O[C@]23[C@@H]2CC[C@]4(O)C[C@@H](O)CC[C@]4(C)C2CC[C@]3(C)[C@H]1c1ccc(=O)oc1 (some centres not stated) | -18.3% [at 11.4 µM] | 
13 | COc1cc2c(cc1OC)C1C(=O)c3ccc4c(c3OC1CO2)CC(C(C)C)O4 (configuration not stated) |  | 0.794 µM (active)
14 | CCCCN=C[C@]12CCC(O)CC1(O)CCC1[C@@H]2CC[C@]2(C)[C@H](C3C=CC(=O)O3)CCC12O (some centres not stated) | 12.4% | 
15 | CCCCCCC(=O)N/N=C/c1c(O)n(CCc2ccccc2)c(=O)[nH]c1=O |  | 6.31 µM (active)
16 | O=[N+]([O-])c1ccc(C(c2ccc([N+](=O)[O-])cc2)c2ccc([N+](=O)[O-])cc2)cc1 |  | 17.8 µM (active)
17 | CC[C@@]1(O)C(=O)OCc2c1cc1n(c2=O)Cc2cc3c(NC(=O)CN)cccc3nc2-1 |  | 0.0562 µM (active)
18 | C[C@H]1C[C@@H](C)C(=O)[C@@H]([C@H](O)CC2CC(=O)NC(=O)C2)C1 |  | 0.282 µM (active)
19 | C[C@]12CC[C@H](O)C[C@H]1CC[C@@H]1C2CC[C@]2(C)[C@@H](C3=CC(=O)OC3)[C@@H](O)C[C@]12O (some centres not stated) | -13.9% [at 11.4 µM] | 
20 | CC(=O)OC1(C)CC(C)C(=O)C(C(O)CC2CC(=O)NC(=O)C2)C1 (configuration not stated) |  | 0.126 µM (active)
21 | C[C@@H]1O[C@@H](O[C@@H]2C=C3CC[C@@H]4C(CC[C@]5(C)[C@@H](c6ccc(=O)oc6)CC[C@]45O)[C@@]3(C)CC2)[C@H](O)[C@H](O)[C@H]1O (some centres not stated) | -13.5% | 

Row | Structure (SMILES) | activity change, negative = inhibition | Potency
22 | Cc1ccc(N2C(=O)NC(=O)/C(=C/C=C/c3ccco3)C2=O)cc1 | 82.1% [at 11.4 µM] | 
23 | COC1C(O)C(C)OC(OC2CCC3(C)C(CCC4C3C(O)CC3(C)C(C5=CC(=O)OC5)CCC43O)C2)C1O (configuration not stated) | -8.96% | 
24 | COC(=O)c1nc(-c2ccc3c(n2)C(=O)C(N)=C(OC)C3=O)c(N)c(-c2ccc(OC)c(OC)c2O)c1C |  | 14.1 µM (active)
25 | CC12CCC(O)CC1CCC1C2CCC2(C)C(C3=CC(=O)OC3)C(O)CC12O (configuration not stated) | 42.2% | 
26 | Cc1c2ccncc2c(C)c2c1[nH]c1ccccc12 |  | 5.01 µM (active)
27 | CCC(C)OC(=O)c1c(N)n(Cc2cccs2)c2nc3ccccc3nc12 (configuration not stated) |  | 17.8 µM (active)
28 | CSCCC(c1nnnn1-c1c(C)cccc1C)N1CCC2(CC1)C(=O)NCN2c1ccccc1 (configuration not stated) |  | 28.2 µM (active)
29 | CNC(=O)Nc1ccc(C(=O)N/N=C\C23CC[C@@H](O)CC2(O)CC[C@@H]2[C@@H]3CCC3(C)C(C4=CC(=O)OC4)CCC23O)cc1 (some centres not stated) | -18.2% | 
30 | CC12CCC3C(CCC4(O)CC(O)CCC34C=NO)C1(O)CCC2C1=COC(=O)C1 (configuration not stated) | -13.2% | 
31 | N#Cc1cn(C2OC(CO)C(O)C2O)c2ncnc(N)c12 (configuration not stated) | -77.3% [at 11.4 µM] | 
32 | COc1cccc2c1cc([N+](=O)[O-])c1c(C(=O)O)cc3c(c12)OCO3 | 6.44% | 
33 | COc1ccc(CCNCc2ccc(F)cc2)cc1OC | -5.47% [at 11.4 µM] | 
34 | C[C@H]1CCC[C@H](O)CCCCCc2cc(O)cc(O)c2C(=O)O1 | 13.6% [at 11.4 µM] | 
35 | CCOC(=O)[C@]12Cc3ccsc3[C@H]1N(Cc1ccccc1)C(=O)c1ccccc12 |  | 3.16 µM (active)
36 | Cc1ccc(-c2nc(N(C)C3CCN(C)CC3)c3ccccc3n2)cc1 |  | 17.8 µM (active)
37 | CCCCCCC(=O)N/N=C/c1c(O)n(CCCC)c(=S)[nH]c1=O |  | 12.6 µM (active)
38 | CCC(C)(O)C(=O)OC1C(=O)OC2CC3C(C)=CC(=O)C(O)C3(C)C3C4(O)OCC23C1C(C)C4O (configuration not stated) |  | 0.316 µM (active)
39 | CC1OC(OC2C(O)CC(OC3C(O)CC(OC4CCC5(C)C(CCC6C5CCC5(C)C(C7=CC(=O)OC7)C(O)CC65O)C4)OC3C)OC2C)CC(O)C1O (configuration not stated) | -15% | 
40 | Clc1ccc2[nH]c3c(c2c1)CCNC3 | -18.6% [at 11.4 µM] | 
41 | COc1cc2nc(CN3CC=C(c4ccccc4)CC3)[nH]c(=O)c2cc1OC | 155% | 
42 | CCC(C)N1C(=O)/C(=C\c2cnc(N(C)C)nc2)C(=O)NC1=S (configuration not stated) | -6.13% | 

Row | Structure (SMILES) | activity change, negative = inhibition | Potency
43 | COC1C(O)C(C)OC(OC2C(Oc3cccc4c(O)c5c(=O)oc6ccc(C)c7c(=O)oc(c34)c5c67)OC(C)C(O)C2O)C1O (configuration not stated) | -15.7% [at 11.4 µM] | 
44 | COc1ccc(CC2NCC(O)C2OC(C)=O)cc1 (configuration not stated) |  | 0.316 µM (active)
45 | COc1ccc(CC2C(=O)NC(C)C(=O)N(C)C3C(=O)N(C)C(Cc4ccc(O)c(c4)Oc4ccc(cc4)C3O)C(=O)NC(C)C(=O)NC(C)C(=O)N2C)cc1 (configuration not stated) |  | 0.891 µM (active)
46 | CCCCCOc1ccc(C)cc1CN(CCCl)CCCl |  | 15.8 µM (active)
47 | COc1ccc2c(c1)C(c1ccc(N(CCCl)CCCl)cc1)=NCC2 |  | 22.4 µM (active)
48 | COc1ccc(N=Cc2c(O)n(-c3ccc(C)cc3)c(=O)[nH]c2=O)cc1 | -14.8% | 
49 | C[C@]12CC[C@H](O)C[C@H]1CC[C@@H]1[C@@H]2CC[C@]2(C)[C@@H](C3=CC(=O)OC3)CC[C@]12O | 6.94% | 
50 | O=C1NC2C(=CC(O)C(O)C2O)c2cc3c(cc21)OCO3 (configuration not stated) |  | 0.251 µM (active)
51 | c1ccc2sc(N3CCNCC3)nc2c1 | -25.2% | 
52 | COc1ccc(C[C@H]2NC[C@H](O)[C@H]2OC(C)=O)cc1 |  | 0.0631 µM (active)
53 | O=C(CSC1c2ccccc2-c2ccccc21)N/N=C/c1ccccc1O |  | 3.16 µM (active)
54 | CCC1CN2CCc3cc(OC)c(OC)cc3C2CC1CC1NCCc2c1[nH]c1ccc(O)cc21 (configuration not stated) |  | 0.0891 µM (active)
55 | CCCCC(=O)N/N=C/c1c(O)n(CCC2=CCCCC2)c(=O)[nH]c1=O |  | 10 µM (active)
56 | CC(C)(C)n1nnnc1C(CCc1ccccc1)N1CCC(n2c(=O)[nH]c3ccccc32)CC1 (configuration not stated) |  | 20 µM (active)
57 | CCC1(OC(=O)CN)C(=O)OCc2c1cc1n(c2=O)Cc2cc3ccccc3nc2-1 (configuration not stated) | -43.6% [at 11.4 µM] | 
58 | Cc1cccc(C)c1-n1nnnc1C(c1cc2ccccc2o1)N1CCC(n2c(=O)[nH]c3ccccc32)CC1 (configuration not stated) |  | 8.91 µM (active)
59 | CC(=O)OC1CC2(O)C3CCC4CC(O)CCC4(C)C3CCC2(C)C1C1=CC(=O)OC1 (configuration not stated) | -13.9% | 
60 | CC1CC(C)CC(C)C(O)C(C#N)=CC=CCC(C2CCCC2C(=O)O)OC(=O)CC(O)C(C)C1 (configuration not stated) |  | 0.316 µM (active)
61 | CCn1c(O)c(/C=N/NC(=O)c2ccccc2)c(=O)n(CC)c1=S | -28.6% | 
62 | NC(Cc1ccc(F)cc1)c1csc(Nc2ccccn2)n1 (configuration not stated) | -4.04% | 
